# ChEMBL document CHEMBL3988442, “University of Dundee, Small-Polar-MMV Screening Library” (2021)
# Among all 48,000 compounds or so, about 13,000 (27%) showed an effect of 50% or more. This is one part of the list.
# Tested on: Wolbachia pipientis
# Assay: Anti-Wolbachia Cell-Based Screen
# Assay type: functional
# Design: scale not given: in the data most compounds retested in dose-response had high values
# Conditions: 5 µM
row,Structure (SMILES),Percent Effect [%]
1,Cc1nc(Nc2ncccn2)cc(C2CCCN2Cc2ncc[nH]2)n1 (stereo unspecified),97.78
2,FC(F)(F)Cn1ccnc1CN1CCCC1c1noc(C2CC2)n1 (stereo unspecified),2.411
3,Cc1nc(CN(C)C2CCN(CC3CCCCC3)C2)no1 (stereo unspecified),12.52
4,O=C(CO)N1CCN(C(=O)c2coc3ccccc23)CC1,-5.618
5,Cc1cnc(N2CCc3onc(COc4cccnc4)c3C2)nc1,88.9
6,Cc1nc2c(c(N(C)Cc3ccccc3-n3cccn3)n1)CCNCC2,14.94
7,CCOC(=O)N1CCN(c2nc(NCCCO)c3ccccc3n2)CC1.Cl,3.007
8,COCc1cccc(NC(=O)N(C)Cc2ncc(C)c(OC)c2C)c1,-2.673
9,CC(c1cc(F)ccc1F)N(C)CCS(=O)(=O)CCC(N)=O (stereo unspecified),-2.852
10,O=C(CC1CC1)N1CCn2cc(Cn3cncn3)nc2C1,0.5446
11,CCc1cc(C(=O)NCC2CCN(Cc3ccncc3)CC2)on1,4.058
12,OC(CN1CCN(Cc2nnc(C3CC3)o2)CC1)c1ccccc1 (stereo unspecified),-2.421
13,CCS(=O)(=O)N1CCC2(CC1)CC(Oc1ccccn1)CO2.O=C(O)C(F)(F)F (stereo unspecified),11.25
14,Cc1cc(C(=O)N2CCC(c3nccn3Cc3ccccn3)CC2)no1,-9.373
15,O=C1CN(CCCNS(=O)(=O)c2cccc(C(=O)NC3CC3)c2)CCN1,-1.221
16,O=S(=O)(c1ccc(F)cc1)N1CCN(CCCn2ccnc2)CC1,9.586
17,O=C(O)c1ccc(S(=O)(=O)Nc2ccccc2F)c(F)c1,-2.05
18,Cc1c(NC(C)C(C)C)cccc1C(=O)NCc1ccnn1C (stereo unspecified),9.043
19,CCCN(CC)Cn1ncc2cn(-c3ccccc3)nc2c1=O,21.01
20,CN(Cc1ccco1)C(=O)CN1CCc2ccccc2C1,-0.07899
21,COc1ccc(CNCC2CCN(c3ccccc3OC)C2)cc1O (stereo unspecified),114.3
22,COc1ccc(F)c(CN2CCCC(O)(CNCc3ccon3)C2=O)c1 (stereo unspecified),-2.252
23,c1nc(C2CCCCO2)ncc1CN1CCOCC1 (stereo unspecified),157.1
24,CC(C)C(O)C1(CNC(=O)Nc2ccc(CN3CCOC3=O)cc2)CC1 (stereo unspecified),-15.4
25,CCN(CC)C(=O)CN1CCC2(C=Cc3cc(Cl)c(C)cc3O2)CC1,113.1
26,CCOC(=O)NCCC(=O)NCc1ccc(Oc2cccc(F)c2)nc1,3.713

row,Structure (SMILES),Percent Effect [%]
1,CCCn1ccnc1CN1C[C@@H](NC(C)=O)[C@H](c2ccc(OC)cc2)C1,-11.71
2,COc1ccc(C(C)NC(=O)Nc2nnc(C)s2)cc1OC (stereo unspecified),6.701
3,N#Cc1cccc(-c2ncnn2CC2(O)CCCCC2)c1,2.299
4,CC(C)Sc1ncccc1C(=O)NCc1ccc(CS(C)(=O)=O)cc1,3.251
5,O=C(O)C(F)(F)F.O=C(O)C(F)(F)F.c1csc(CN2CCC3(COCCN(CC4CC4)C3)C2)n1 (stereo unspecified),26.97
6,Cc1cc(C(=O)N2CCOC[C@H](Oc3cnccn3)C2)c(C(F)(F)F)o1,1.166
7,Cl.O=C(NCC1CCCO1)c1cc(-c2ccncc2)c2cnccc2n1 (stereo unspecified),81.36
8,CCOCCN1Cc2ncn(C)c2C(COCC2CCOCC2)C1.O=C(O)C(F)(F)F.O=C(O)C(F)(F)F (stereo unspecified),-3.886
9,Cc1cnn(CCNCc2nnc(-c3occc3C)o2)c1,122.9
10,Cc1cc(C)c(CNC(=O)N2CCCN(C(=O)C(C)C)CC2)c(C)c1,-1.6
11,NCC1CN(c2nc(-c3cccnc3)nc3c2CCNCC3)CCO1 (stereo unspecified),-59.49
12,COCCN1CC(O)CN(C(=O)c2cccc(C(F)(F)F)c2)CC1=O (stereo unspecified),96.14
13,Cc1nc2ccccc2nc1CN1CCOC(Cn2cccn2)C1 (stereo unspecified),77.13
14,CCCN(CC)c1ccc(C(=O)N2CCCC2c2cnn(C)c2)cn1 (stereo unspecified),104.2
15,CCOCC1CN(C(=O)c2cccs2)Cc2nn(C)cc21 (stereo unspecified),-4.192
16,CS(=O)(=O)NCCNC(=O)c1ccc(OCc2ccccc2)nc1,7.359
17,CCN(Cc1nc2c(cnn2C)c(=O)[nH]1)c1cccc(Cl)c1,-0.7695
18,COc1cccc(CC(=O)N2CCN(c3cccc(C)c3)C(C)C2)c1 (stereo unspecified),0.04468
19,Cc1cnn(CC2CCCN2C(=O)Cc2c(C)noc2Cl)c1 (stereo unspecified),116
20,COc1ncccc1NC(=O)NCC1CCS(=O)(=O)C1 (stereo unspecified),-8.215
21,CNc1nc(CNC(=O)Nc2cccc(COCCOC(C)C)c2)cs1,-6.236
22,CC(C)NC(=O)[C@H]1CCS(=O)(=O)[C@@H]2CN(c3ncccn3)C[C@H]12,-3.711
23,CC(C)Cn1cnc(S(=O)(=O)Nc2cccnc2-n2cccn2)c1,-21.79
24,CC(C)CN1CCO[C@H]2CCN(c3cnccn3)CC[C@@H]21.O=C(O)C(F)(F)F,107
25,O=C(COc1ccccc1O)N1CCOC(C(F)(F)F)C1 (stereo unspecified),13.92
